The record followed here is PubChem BioAssay AID1851 (National Center for Advancing Translational Sciences (NCATS), 2009).

Screen size: about 16,000 compounds; about 5,100 (32%) were called active. Not shown: some 25% with an inconclusive outcome. The list shows a part of the results. Unmarked numbers belong to inactive results. Calls follow the shape of the dose curve; as a rule, active = well fitted curve in the direction sought with a large enough effect; inconclusive = small, poorly fitted or top-dose-only effect, or effect the other way; inactive = no such curve, though single readings can be large or run the other way.
% is scaled to controls: 0 for no effect and ±100 for the full control effect.

The assay deals with Cytochrome P450 3A4 (Homo sapiens) (UniProt P08684). In words: Cytochrome panel assay with activity outcomes. The note with it: recombinant CYP, pro-luciferin dealkylation, luminescence, p450-cyp3a4; series mostly up to 57.1 µM. How it is done: The P450 gene superfamily is involved in the metabolism and clearance of xenobiotics. This assay used various human CYP P450 isozymes to measure the dealkylation of various pro-luciferin substrates to luciferin. The luciferin is then measured by luminescence after the addition of a luciferase detection reagent. Pro-luciferin substrate concentration in the assay was equal to its KM for its CYP P450 isozyme. Inhibitors and some substrates limit the production of luciferin, and decrease measured luminescence.
Sequence of Cytochrome P450 3A4 (Homo sapiens) (P08684 whole entry, looked up): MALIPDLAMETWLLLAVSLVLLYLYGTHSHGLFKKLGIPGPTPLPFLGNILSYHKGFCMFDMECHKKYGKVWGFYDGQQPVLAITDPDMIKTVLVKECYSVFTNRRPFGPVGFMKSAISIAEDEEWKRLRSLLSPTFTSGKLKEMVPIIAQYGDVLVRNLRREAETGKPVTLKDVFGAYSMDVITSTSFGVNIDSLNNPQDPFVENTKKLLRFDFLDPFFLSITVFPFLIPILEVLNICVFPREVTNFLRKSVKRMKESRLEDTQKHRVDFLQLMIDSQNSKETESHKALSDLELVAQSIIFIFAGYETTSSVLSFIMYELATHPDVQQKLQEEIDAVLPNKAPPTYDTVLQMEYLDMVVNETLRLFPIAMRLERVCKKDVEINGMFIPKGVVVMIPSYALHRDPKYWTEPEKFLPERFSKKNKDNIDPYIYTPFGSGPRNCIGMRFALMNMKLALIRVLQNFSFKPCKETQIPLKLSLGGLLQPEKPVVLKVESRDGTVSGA
NCGC Assay Protocol Summary:
1, Reagent, 2 uL, Isozyme and Pro-Luciferin
2, Library compounds, 23 nl, 40 uM to 0.24 nM dilution series
3, Controls, 23 nl, Isozyme specific inhibitor
4, Reagent, 2 uL, NADPH regeneration solution
5, Incubation time, 60 min, Isozyme specific temperature
6, Reagent, 4ul, Detection reagent
7, Incubation time, 20 min, Isozyme specific temperature
8, Detection, 1 sec, ViewLux luminescent read
The luciferase-based P450-GloTM Screening Systems were obtained from Promega (Madison, WI) for CYP 1A2 (V9770), CYP 2C9 (V9790), CYP2 C19 (V9880), CYP 2D6 (V9890), and CYP 3A4 Luciferin-PPXE (V9910) and were adapted for 1,536-well microplates and an automated protocol. The control compounds furafylline for 1A2 (F124), sulfaphenazole for CYP 2C9 (S0758), ketoconazole for CYP 2C19 (K1003), quinidine for 2D6 (Q3625), and ketoconazole for 3A4 (K1003) were purchased from Sigma Aldrich (St. Louis, MO). Recombinant P450 enzymes were obtained from baculovirus constructs expressed in insect cells (BD/Gentest).
Medium-binding white solid Kalypsys plates used. Mixtures kept on ice. 1A2: 10 nM 1A2, 100 uM Luc-ME, 100 mM KPO4; 2C9: 10 nM 2C9, 100 uM Luc-H, 25 mM KPO4; 2C19: 5 nM 2C19, 10 uM Luc-H EGE, 50 mM KPO4; 2D6: 5 nM 2D6, 30 uM Luc-ME EGE, 100 mM KPO4; 3A4: 10 nM, 25 uM Luc-PPXE. All amounts are reflected in their final concentration, working concentration is 2x.
NADPH regeneration solution: 1.3 mM NADP+, 3.3 mM glucose-6-phosphate, 3.3 mM MgCl2, 0.4 U/mL glucose-6-phosphate dehydrogenase for all isozymes, 200 mM KPO4 for 3A4. Mixture prepared at RT but kept on ice during automated run.
RT incubation in auxilliary plate hotel for 1A2, 2D6, and 3A4; 37C for 2C9 and 2C19.
Keywords: P450, CYP1A2, CYP2C19, CYP2C9, CYP2D6, CYP3A4, Luciferase, MLSMR, MLSCN, NIH Roadmap, qHTS, NCGC
The AC50 is the concentration at which the activity in the assay is half-maximal. Regarding `N#CCCn1nnc2ccccc21`, the AC50 entry is “inactive”.

Take `CNc1csc(C)c(C)c1=O`: the AC50 result is “inactive”.

Turning to `CC1=C(C(=O)Nc2ccccc2F)C(c2ccsc2)C2=C(CC(c3ccccc3)CC2=O)N1` (stereo unspecified), the AC50 is 3.55 µM (active).

In the case of `Cc1cccc2cc(=O)[nH]c(C)c12`, the AC50 entry was “inactive”.

For the compound `CCOC(=O)c1cnn(-c2cc(Oc3ccccc3)ncn2)c1N`, the AC50 entry is “inactive”.

Take `Cc1cc(N)n2ncc(-c3ccc(Cl)cc3)c2n1`: the half-maximal activity concentration (AC50) was 15.8 µM (active).

Turning to `COc1ccc(-n2c(=O)c(CCc3ccccc3)nc3cnc(N4CCOCC4)nc32)cc1`, the AC50 is 12.6 µM (active).

For the compound `O=c1c(Oc2ccccc2Br)c(C(F)(F)F)oc2c(CN3CCCC3)c(O)ccc12`, the AC50 result was “inactive”.

As to `CCOc1ccccc1Nc1nc(-c2sc(NC(=O)c3ccccc3)nc2C)cs1`, the half-maximal activity concentration (AC50) was 7.94 µM (active).

As for `CN(C)C(=C(C#N)C#N)N1CCN(c2ccc(Cl)c(Cl)c2)CC1`, the AC50 is 8.91 µM (active).

`CCOC(=O)c1ccc(OC(=O)CCCCCN=C(N)N)cc1`: the AC50 result was “inactive”.

For the compound `COc1ccccc1Cn1c(=S)[nH]c2cc(C(=O)N3CCN(C)CC3)ccc2c1=O`, the AC50 entry is “inactive”.

With `CN(C)CC/C=C1\c2ccccc2CSc2ccccc21`, the AC50 entry was “inactive”.

As to `C[C@@H]1CCN=C(N)S1`, the AC50 entry is “inactive”.

Regarding `Cn1c(C(=O)N2COCC2(C)C)cc2c(=O)n3ccccc3nc21`, the AC50 result is “inactive”.

Turning to `Cc1cc(NC(=O)COc2ccc(Cl)cc2Cl)n(-c2ccccc2)n1`, the activity, negative = inhibition is -28.2% [at 11.4 µM].

For `CC(C)NC(=O)CC(=O)N/N=C/c1ccc(F)cc1`, the AC50 result is “inactive”.

As for `CC(=O)OC[C@@H]1O[C@@H](O/N=C2/C[C@@H](O)[C@@H](O)[C@@H]3[C@H]4C(=O)N(c5ccc(F)cc5F)C(=O)[C@@H]4CC[C@@H]23)[C@H](OC(C)=O)[C@H](OC(C)=O)[C@@H]1OC(C)=O`, the activity, negative = inhibition is -27.1% [at 11.4 µM].

In the case of `CN(Cc1ccco1)c1cc(-c2ccccc2Cl)ncn1`, the AC50 result is “inactive”.

In the case of `CC(=O)OC[C@@H]1O[C@H](C/C=N\O[C@@H](C)c2cc(-c3c(C)cc(C)cc3C)no2)C=C[C@@H]1OC(C)=O`, the AC50 is 3.16 µM (active).

In the case of `Cc1nc2ncnn2c(C)c1CCC(=O)NC(C)c1ccc2c(c1)OCCO2` (stereo unspecified), the AC50 was 15.8 µM (active).

As to `Cc1ccccc1-c1nc(NC2CCNCC2)c2ccccc2n1`, the AC50 entry was “inactive”.

With `CC(=O)c1cccc(NC(=O)c2csc(-n3nc(C)cc3C(F)(F)F)n2)c1`, the AC50 is 10 µM (active).

For `CN1CCN(c2ncc3nc(-c4ccccc4)c(=O)n(Cc4cccs4)c3n2)CC1`, the AC50 result was “inactive”.

Take `CC1CCN(CC[C@H]2CCCN2S(=O)(=O)c2cccc(O)c2)CC1`: the AC50 entry was “inactive”.

In the case of `COc1ccc(CNc2ccnc(-c3ccccc3Cl)n2)c(OC)c1`, the half-maximal activity concentration (AC50) is 3.16 µM (active).

For `CCC(=O)OCC(=O)[C@@]1(OC(=O)CC)[C@H](C)C[C@@H]2[C@H]3CCC4=CC(=O)C=C[C@]4(C)[C@]3(Cl)[C@@H](O)C[C@@]21C`, the AC50 result is “inactive”.

Turning to `CCOC(=O)c1cc(-c2ccc(Cl)cc2)nc2c1c(C)nn2CCC#N`, the AC50 is 25.1 µM (active).

`COc1cc(-c2nnc(COC(=O)c3c4c(nc5ccccc35)CCCC4)o2)cc(OC)c1OC`: the AC50 is 4.47 µM (active).

Turning to `CSc1nc2ccccc2cc1/C=C(\C#N)c1ccc(Cl)cc1Cl`, the activity, negative = inhibition is 25.6% [at 11.4 µM].

`COc1ccc2c(Cl)c(C(=O)NCCCn3ccnc3)sc2c1Cl`: the AC50 is 0.501 µM (active).

Consider `CCCNC(=O)OC[C@@H]1O[C@H](CCO/N=C2\c3cc(OC)ccc3O[C@H](c3cccc(OC)c3)[C@H]2O)C=C[C@@H]1Oc1ccc(OC)cc1`, for which the half-maximal activity concentration (AC50) is 5.01 µM (active).

With `CCOCc1cnc(C)nc1NCC(=O)c1c(C)[nH]c2ccccc12`, the AC50 entry is “inactive”.

In the case of `COCCNc1ncnc2ccc(-c3ccc(N(C)C)cc3)cc12`, the concentration at half-maximal activity (AC50) was 7.94 µM (active).

For the compound `COCCn1c(=O)c(-c2cccc(C#N)c2)nc2cnc(N3CCN(C)CC3)nc21`, the AC50 entry is “inactive”.

On to `CN(C)C(N)=NCCC[C@H](N)C(=O)O`, for which the AC50 entry was “inactive”.

With `CCOC(=O)Cc1csc(NC(=O)c2ccc(S(=O)(=O)N3CCCCC3)cc2)n1`, the AC50 result is “inactive”.

Turning to `CC(=O)N1CCN(C)CC1`, the AC50 entry is “inactive”.

`Cc1ccc2nc(C3CCCN(C(=S)Nc4ccccc4C)C3)[nH]c2c1` (stereo unspecified): the half-maximal activity concentration (AC50) is 6.31 µM (active).

In the case of `CC(=O)c1cc(C#N)c(Oc2ccc(F)cc2)nc1C`, the AC50 result is “inactive”.

In the case of `CC1=N/C(=C\c2ccc([N+](=O)[O-])cc2)C(=O)N1c1ccc(Cl)cc1`, the AC50 entry is “inactive”.

For the compound `CC/C(O)=C(\C#N)c1nnc2n1CCCCC2`, the AC50 result was “inactive”.

Turning to `O=C(c1cnccn1)N1CCC[C@@]2(CCN(c3ccncc3)C2)C1`, the AC50 was 3.16 µM (active).

On to `Cc1ccccc1C(C(=O)NC1CCCC1)N(C(=O)Cc1cccs1)c1ccc2c(c1)OCCO2` (stereo unspecified), for which the AC50 was 1 µM (active).

Consider `Cc1cc(=O)oc(C)c1C(=O)Nc1ccc(Cl)cn1`, for which the activity, negative = inhibition is -3.08% [at 2.29 µM].

Turning to `COc1ccccc1NC(=O)CN1CCN(C2c3ccccc3-c3ccccc32)CC1`, the concentration at half-maximal activity (AC50) is 12.6 µM (active).

`COc1c(O[C@H]2O[C@@H](CO)[C@@H](O)[C@@H](O)[C@@H]2O)cc2c(c1OC)-c1ccc(SC)c(=O)cc1[C@H](NC(C)=O)CC2`: the activity, negative = inhibition was -4.87% [at 25.6 µM].

With `N[C@H](Cn1ccc(=O)n(Cc2ccccc2C(=O)O)c1=O)C(=O)O`, the AC50 result was “inactive”.

With `CCOC(=O)Cn1c(-c2ccccc2)nc2ccccc2c1=O`, the AC50 result was “inactive”.

Turning to `CCCc1cc(=O)oc2c(CN3CCOCC3)c(O)ccc12`, the activity, negative = inhibition is 1.81% [at 2.29 µM].

As for `COc1cccc(Cn2c(=O)c(-c3ccccc3)nc3cnc(N4CCNCC4)nc32)c1`, the AC50 is 20 µM (active).

As to `CC(=O)N1CCC(=O)N(C(C)C)c2ccccc21`, the AC50 entry is “inactive”.

For the compound `CN(CC[C@@H](Oc1ccc(-c2ccccc2)cc1)c1ccc(F)cc1)CC(=O)O`, the AC50 result is “inactive”.

For `Cc1sc2nc(SCc3nc(-c4cccs4)no3)n(-c3ccccc3)c(=O)c2c1C`, the AC50 entry is “inactive”.

For the compound `O=C(c1cccc(F)c1)N1CCC2(CCCN(Cc3nccs3)C2)CC1`, the half-maximal activity concentration (AC50) is 10 µM (active).

Consider `COc1ccccc1-c1ccc2ncnc(N(C)C)c2c1`, for which the AC50 is 5.01 µM (active).

With `c1ccc(-c2nc3ccccc3o2)nc1`, the AC50 entry was “inactive”.

`CCOc1cc(/C=C2\N=C(C)OC2=O)cc(Br)c1OCC(=O)OC`: the concentration at half-maximal activity (AC50) was 10 µM (active).

`CCn1c(CNC(=O)COc2ccc(C(C)C)cc2)nnc1SCC(=O)Nc1cc(F)ccc1C`: the AC50 is 10 µM (active).

Turning to `C/C(=N\OC(=O)c1cccc(C)c1)c1sc(-c2ccccc2)nc1C`, the AC50 result is “inactive”.

For the compound `COc1cccc([C@H]2Oc3ccc(OC)cc3/C(=N\OC[C@@H](O)[C@@H]3O[C@@H]4OC(C)(C)O[C@@H]4[C@H]3O)[C@@H]2O)c1`, the AC50 is 3.98 µM (active).

As to `O=c1c2ccccc2c(-c2ccccc2)nn1-c1ccc(Cl)c(Cl)c1`, the AC50 entry is “inactive”.

`CCOC(=O)CSC1=NC(=O)/C(=C\c2ccc(Cl)cc2)S1`: the AC50 entry is “inactive”.

On to `Oc1[nH]c2ccccc2c1N=Nc1ccc(C(F)(F)F)cn1`, for which the AC50 result was “inactive”.

Consider `Clc1ccccc1NN(Cc1ccccn1)c1ccccc1Cl`, for which the activity, negative = inhibition was -2.68% [at 11.4 µM].

With `O=C(CSc1nnc(CNc2ccccc2)o1)N1CCCc2ccccc21`, the AC50 was 8.91 µM (active).
